Test results reported in the supplement of paper PMC11732987, “Enantioselective OTUD7B fragment discovery through chemoproteomics screening and high-throughput optimisation” (Communications Chemistry, 2025).

Assays:
Experiment in all cases: log2 ratio of Biotin-Ahx-Ub-VS probe labelling (fragment/DMSO); higher = less target engagement (more negative = stronger competition), active = hit call of the paper (q ≤ 0.05, log2 ratio ≤ -1)
Settings in all cases: compound concentration: 200 uM; treatment time: 3 h
USP34 = USP34 (UniProt Q70CQ2)
Sequence of USP34 (Q70CQ2 whole entry, the tested form may be a part): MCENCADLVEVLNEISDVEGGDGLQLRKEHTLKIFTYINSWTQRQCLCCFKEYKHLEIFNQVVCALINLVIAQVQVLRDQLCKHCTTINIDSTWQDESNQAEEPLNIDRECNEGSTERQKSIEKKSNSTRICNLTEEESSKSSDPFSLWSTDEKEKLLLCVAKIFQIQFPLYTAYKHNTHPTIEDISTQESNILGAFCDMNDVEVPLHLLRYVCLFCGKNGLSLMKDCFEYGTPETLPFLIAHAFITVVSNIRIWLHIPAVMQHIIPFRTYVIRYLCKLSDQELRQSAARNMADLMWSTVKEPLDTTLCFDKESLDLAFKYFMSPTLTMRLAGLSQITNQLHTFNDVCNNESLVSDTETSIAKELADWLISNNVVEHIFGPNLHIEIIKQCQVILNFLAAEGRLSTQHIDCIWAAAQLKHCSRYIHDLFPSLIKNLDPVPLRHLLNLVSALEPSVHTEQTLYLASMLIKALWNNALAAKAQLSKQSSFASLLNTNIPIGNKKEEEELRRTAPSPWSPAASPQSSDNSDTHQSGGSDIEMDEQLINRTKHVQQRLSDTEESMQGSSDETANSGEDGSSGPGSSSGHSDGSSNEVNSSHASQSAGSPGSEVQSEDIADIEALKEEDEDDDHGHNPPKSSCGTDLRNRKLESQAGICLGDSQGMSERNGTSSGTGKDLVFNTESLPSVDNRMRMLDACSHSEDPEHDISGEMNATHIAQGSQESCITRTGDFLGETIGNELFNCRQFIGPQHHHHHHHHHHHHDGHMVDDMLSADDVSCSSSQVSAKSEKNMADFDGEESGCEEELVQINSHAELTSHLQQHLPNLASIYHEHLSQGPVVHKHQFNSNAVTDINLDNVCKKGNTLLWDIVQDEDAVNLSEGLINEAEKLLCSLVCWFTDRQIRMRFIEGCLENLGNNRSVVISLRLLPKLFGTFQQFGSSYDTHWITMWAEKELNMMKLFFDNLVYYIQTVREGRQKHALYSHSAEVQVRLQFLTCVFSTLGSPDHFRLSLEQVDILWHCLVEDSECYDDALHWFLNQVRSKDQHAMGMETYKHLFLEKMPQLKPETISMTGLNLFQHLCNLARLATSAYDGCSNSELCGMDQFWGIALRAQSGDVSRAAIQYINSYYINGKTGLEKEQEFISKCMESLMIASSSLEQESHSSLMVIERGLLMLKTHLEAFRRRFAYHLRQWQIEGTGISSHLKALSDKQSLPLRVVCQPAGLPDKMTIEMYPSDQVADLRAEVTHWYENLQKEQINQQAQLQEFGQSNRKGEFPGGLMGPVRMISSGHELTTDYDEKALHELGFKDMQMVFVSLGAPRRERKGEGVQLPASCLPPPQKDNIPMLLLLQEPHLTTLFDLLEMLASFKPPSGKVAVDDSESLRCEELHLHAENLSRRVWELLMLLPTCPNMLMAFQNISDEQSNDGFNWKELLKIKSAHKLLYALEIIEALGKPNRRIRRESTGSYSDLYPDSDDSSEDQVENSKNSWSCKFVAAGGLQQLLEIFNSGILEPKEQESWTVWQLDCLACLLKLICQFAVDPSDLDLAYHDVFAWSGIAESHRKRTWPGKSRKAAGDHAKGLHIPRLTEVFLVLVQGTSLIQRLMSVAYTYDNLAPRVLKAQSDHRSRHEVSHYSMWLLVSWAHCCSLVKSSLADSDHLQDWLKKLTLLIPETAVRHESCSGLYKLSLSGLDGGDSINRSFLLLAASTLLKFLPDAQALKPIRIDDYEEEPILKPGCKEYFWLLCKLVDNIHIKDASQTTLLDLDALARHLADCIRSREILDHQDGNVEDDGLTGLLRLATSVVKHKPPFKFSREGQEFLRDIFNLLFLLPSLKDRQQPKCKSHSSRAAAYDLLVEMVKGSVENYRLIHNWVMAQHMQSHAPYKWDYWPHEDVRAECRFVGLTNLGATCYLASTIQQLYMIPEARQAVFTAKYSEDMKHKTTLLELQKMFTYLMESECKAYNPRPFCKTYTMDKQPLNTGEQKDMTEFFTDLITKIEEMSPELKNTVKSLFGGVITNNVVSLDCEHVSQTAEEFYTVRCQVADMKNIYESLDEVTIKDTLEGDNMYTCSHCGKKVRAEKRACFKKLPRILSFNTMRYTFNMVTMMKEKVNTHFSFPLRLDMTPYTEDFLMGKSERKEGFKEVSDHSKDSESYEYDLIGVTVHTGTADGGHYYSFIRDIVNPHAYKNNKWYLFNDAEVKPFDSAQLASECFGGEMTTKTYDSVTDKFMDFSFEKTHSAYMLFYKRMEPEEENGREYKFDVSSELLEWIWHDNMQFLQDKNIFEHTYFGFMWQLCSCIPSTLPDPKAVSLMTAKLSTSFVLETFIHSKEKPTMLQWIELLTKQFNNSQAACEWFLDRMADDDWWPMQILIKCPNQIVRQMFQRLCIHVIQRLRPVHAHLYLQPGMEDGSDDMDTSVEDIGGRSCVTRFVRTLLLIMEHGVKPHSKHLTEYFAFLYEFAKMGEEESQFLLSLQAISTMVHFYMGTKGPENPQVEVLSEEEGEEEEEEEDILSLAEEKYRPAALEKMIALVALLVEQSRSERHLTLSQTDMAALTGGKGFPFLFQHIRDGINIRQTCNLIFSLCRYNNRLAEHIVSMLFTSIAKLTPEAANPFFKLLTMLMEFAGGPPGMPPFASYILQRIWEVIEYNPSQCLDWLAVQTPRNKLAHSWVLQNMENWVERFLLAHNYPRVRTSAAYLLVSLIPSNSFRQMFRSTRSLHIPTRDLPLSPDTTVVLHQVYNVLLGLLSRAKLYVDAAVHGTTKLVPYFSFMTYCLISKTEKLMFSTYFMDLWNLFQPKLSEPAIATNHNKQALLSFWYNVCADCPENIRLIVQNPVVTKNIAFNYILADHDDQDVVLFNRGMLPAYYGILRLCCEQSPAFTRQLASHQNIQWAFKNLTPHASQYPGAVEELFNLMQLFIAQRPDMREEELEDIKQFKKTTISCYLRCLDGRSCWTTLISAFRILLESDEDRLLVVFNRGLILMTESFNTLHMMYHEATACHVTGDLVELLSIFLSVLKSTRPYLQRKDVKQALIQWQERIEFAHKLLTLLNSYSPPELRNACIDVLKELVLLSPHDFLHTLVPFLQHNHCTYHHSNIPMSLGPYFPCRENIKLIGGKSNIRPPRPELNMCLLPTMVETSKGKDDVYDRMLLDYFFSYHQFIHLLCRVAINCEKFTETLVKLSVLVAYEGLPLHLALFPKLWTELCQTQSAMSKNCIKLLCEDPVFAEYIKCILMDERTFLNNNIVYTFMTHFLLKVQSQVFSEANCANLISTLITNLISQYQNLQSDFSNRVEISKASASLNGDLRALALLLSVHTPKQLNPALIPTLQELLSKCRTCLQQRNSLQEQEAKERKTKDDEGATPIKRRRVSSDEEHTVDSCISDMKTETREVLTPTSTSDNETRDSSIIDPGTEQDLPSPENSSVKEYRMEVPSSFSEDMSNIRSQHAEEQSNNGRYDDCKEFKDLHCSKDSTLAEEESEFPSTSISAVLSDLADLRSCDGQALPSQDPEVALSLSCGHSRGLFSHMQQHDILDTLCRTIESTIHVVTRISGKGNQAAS
How it was run: (§1)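 Labelled DUBs from HEK293T lysate were NeutrAvidin-enriched, digested with LysC and trypsin, and run by diaPASEF LC-MS/MS. Before that, each 495 µg sample in Tris/CHAPS/IGEPAL buffer with protease inhibitors was treated in triplicate with fragment at 200 µM or vehicle for 3 h, then with Biotin-Ahx-Ub-VS at 0.5 µM final for 1 h. Values are average log2 ratios of fragment over vehicle by unpaired t-test, based on global-median-normalised Spectronaut label-free quantities from proteins with ≥2 unique peptides.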

USP36 = biological target: T1, USP36 (UniProt Q9P275)
T1 sequence (whole entry): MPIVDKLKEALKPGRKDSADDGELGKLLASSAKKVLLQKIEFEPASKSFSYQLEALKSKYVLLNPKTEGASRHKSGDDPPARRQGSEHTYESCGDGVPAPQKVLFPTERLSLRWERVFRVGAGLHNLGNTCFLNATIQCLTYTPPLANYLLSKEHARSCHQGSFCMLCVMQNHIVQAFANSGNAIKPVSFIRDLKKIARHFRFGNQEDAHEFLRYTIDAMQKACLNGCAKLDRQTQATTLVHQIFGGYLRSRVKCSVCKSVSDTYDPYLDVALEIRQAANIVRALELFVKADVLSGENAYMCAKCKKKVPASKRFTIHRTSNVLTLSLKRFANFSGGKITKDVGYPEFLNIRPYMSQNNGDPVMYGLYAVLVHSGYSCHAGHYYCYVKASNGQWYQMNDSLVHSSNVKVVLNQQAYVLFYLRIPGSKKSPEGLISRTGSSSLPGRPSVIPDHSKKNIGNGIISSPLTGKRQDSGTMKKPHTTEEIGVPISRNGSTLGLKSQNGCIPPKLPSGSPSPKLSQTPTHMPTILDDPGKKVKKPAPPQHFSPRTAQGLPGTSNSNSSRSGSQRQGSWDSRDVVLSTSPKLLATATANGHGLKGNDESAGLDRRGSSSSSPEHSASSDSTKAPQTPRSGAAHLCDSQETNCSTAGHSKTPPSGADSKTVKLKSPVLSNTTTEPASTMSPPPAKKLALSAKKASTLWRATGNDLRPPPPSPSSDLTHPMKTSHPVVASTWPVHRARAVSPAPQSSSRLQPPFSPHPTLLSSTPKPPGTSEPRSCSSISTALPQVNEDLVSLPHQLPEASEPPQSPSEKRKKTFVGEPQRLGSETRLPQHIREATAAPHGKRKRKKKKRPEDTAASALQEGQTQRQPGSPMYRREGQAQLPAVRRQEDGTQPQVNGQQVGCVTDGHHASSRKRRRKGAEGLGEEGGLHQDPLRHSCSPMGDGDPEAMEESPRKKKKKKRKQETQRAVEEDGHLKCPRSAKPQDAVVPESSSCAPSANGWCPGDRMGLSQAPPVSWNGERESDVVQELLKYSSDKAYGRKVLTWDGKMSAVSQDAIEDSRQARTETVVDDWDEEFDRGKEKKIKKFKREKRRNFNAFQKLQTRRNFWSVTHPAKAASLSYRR
How it was run: as §1

USP38 = biological target: T2, USP38 (UniProt Q8NB14)
T2 sequence (whole entry): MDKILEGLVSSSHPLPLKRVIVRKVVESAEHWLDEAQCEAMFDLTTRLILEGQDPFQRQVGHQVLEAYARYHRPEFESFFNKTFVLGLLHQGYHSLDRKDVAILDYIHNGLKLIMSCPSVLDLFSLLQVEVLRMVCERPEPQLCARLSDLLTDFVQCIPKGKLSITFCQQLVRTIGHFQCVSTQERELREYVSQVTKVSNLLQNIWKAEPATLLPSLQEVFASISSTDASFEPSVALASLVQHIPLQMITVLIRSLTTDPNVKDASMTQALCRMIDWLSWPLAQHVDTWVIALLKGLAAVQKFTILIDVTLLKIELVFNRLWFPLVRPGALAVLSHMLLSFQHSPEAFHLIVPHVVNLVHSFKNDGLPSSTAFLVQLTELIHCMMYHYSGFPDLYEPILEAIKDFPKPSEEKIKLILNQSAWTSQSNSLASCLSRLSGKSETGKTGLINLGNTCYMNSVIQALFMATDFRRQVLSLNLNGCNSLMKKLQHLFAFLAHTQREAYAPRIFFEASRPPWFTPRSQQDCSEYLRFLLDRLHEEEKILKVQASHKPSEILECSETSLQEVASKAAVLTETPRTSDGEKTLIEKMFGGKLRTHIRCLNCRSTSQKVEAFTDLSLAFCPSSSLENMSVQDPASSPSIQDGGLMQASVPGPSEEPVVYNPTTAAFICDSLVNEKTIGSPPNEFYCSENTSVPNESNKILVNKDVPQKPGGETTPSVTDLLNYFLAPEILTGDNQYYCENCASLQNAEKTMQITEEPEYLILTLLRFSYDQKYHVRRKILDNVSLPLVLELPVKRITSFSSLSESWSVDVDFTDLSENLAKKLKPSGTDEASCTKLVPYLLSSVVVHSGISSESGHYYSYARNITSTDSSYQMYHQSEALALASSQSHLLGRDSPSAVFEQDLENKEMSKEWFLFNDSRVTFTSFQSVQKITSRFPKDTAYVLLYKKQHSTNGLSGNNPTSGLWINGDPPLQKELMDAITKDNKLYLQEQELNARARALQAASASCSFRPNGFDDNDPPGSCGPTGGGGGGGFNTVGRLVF
How it was run: as §1

USP39 = biological target: T3, USP39 (UniProt Q53GS9)
T3 sequence (whole entry): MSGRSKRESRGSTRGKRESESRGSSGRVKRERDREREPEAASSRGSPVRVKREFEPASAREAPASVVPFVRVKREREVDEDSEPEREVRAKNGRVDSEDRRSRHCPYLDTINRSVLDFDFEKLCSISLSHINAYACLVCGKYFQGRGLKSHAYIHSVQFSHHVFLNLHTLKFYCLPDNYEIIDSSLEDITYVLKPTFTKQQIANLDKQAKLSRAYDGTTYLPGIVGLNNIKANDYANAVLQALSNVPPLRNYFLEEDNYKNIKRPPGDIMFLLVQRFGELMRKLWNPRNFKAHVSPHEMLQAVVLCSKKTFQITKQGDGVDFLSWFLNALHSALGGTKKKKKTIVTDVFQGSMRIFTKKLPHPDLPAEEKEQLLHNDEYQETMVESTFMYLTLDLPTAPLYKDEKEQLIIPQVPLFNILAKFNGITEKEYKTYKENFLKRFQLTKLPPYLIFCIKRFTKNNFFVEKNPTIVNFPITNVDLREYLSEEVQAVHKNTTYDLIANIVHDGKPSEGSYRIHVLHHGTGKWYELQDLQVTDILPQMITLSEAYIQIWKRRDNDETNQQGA
How it was run: as §1

USP4 = biological target: T4, USP4 (UniProt Q13107)
T4 sequence (whole entry): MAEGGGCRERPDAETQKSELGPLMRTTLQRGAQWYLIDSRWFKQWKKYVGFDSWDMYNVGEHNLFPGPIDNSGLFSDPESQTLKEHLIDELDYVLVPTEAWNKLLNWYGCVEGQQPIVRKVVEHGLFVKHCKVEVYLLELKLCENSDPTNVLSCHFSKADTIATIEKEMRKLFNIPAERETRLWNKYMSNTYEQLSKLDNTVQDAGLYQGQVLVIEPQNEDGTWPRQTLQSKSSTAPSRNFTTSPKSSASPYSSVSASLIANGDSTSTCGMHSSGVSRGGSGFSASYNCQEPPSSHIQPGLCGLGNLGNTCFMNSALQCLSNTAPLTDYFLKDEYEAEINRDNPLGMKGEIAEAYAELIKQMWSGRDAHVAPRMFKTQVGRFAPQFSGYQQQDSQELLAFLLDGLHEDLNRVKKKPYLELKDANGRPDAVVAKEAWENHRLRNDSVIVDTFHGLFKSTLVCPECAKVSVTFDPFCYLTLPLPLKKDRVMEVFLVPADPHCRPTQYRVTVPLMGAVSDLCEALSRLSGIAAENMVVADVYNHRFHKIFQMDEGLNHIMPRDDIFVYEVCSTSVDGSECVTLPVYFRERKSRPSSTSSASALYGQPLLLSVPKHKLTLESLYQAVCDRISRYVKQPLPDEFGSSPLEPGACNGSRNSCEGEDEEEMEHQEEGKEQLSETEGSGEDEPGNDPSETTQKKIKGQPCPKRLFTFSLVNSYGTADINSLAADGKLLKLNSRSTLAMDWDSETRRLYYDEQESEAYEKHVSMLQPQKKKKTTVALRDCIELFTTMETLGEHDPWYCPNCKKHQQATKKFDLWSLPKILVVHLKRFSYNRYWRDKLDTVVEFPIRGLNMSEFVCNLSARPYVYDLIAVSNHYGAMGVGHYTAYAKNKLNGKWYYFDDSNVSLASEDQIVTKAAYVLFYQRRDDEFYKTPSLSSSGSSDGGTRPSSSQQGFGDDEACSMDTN
How it was run: as §1

Measured: log2 ratio of Biotin-Ahx-Ub-VS probe labelling

Cl.Cn1nccc1C(NC(=O)CCl)c1ccccc1 (stereo not given)
inactive: USP34 -0.0966 | USP36 0.193 | USP38 -0.0261 | USP39 0.0185 | USP4 -0.116
